Measured potencies and affinities stand elsewhere. Records with an inconclusive call do not appear. Calls of active or inactive are those of the source.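 How the source made its calls: active means raises choline transporter activity at one or more tested doses and gives a fitted dose-response curve; inconclusive means no clear call, values can overlap the other calls; inactive means no choline transporter activation at any dose, or no curve.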
Each compound was assayed against High affinity choline transporter 1 (Homo sapiens) (UniProt Q9GZV3) (assay: CHT activators, dose response, cell-based, 10-point CRC, membrane potential dye (AID 602376)). Details: HEK293-CHT, choline-induced membrane potential dye, cells express CHT LV-AA mutant; series mostly up to 67 µM.
High affinity choline transporter 1 (Homo sapiens), sequence (Q9GZV3 whole entry, looked up): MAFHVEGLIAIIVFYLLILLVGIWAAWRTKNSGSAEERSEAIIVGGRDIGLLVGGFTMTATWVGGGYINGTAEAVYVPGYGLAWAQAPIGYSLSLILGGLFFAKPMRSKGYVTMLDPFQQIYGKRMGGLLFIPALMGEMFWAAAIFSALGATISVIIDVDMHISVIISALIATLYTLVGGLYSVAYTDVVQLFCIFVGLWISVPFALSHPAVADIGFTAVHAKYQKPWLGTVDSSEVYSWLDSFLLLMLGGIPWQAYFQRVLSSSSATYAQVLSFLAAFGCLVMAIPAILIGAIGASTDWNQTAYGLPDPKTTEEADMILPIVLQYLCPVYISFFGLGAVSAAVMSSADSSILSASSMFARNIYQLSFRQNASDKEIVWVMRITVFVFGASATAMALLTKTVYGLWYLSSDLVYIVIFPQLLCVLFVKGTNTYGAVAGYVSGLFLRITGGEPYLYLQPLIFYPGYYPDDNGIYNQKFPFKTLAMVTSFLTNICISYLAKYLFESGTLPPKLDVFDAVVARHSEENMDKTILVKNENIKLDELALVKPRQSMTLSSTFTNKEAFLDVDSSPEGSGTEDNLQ

outcome, inactive:
CCc1ccc(OCC(=O)N/N=C/c2cc([N+](=O)[O-])ccc2N2CCOCC2)cc1, Cc1ccc(-n2c(SCCN)nnc2-c2cccc(C)c2)cc1, CCOC(=O)C1(CCc2ccccc2)CCN(Cc2cc(OC)c(OC)cc2OC)CC1, CCOC(=O)c1c[nH]c2nc(C)ccc2c1=O, CC(C)(C)N(NC(=O)c1ccccc1)C(=O)c1cccc(C(=O)N(NC(=O)c2ccccc2)C(C)(C)C)c1, Cn1c(=O)c(=O)n(C)c2cc(S(=O)(=O)N3CCC(N4CCCCC4)CC3)ccc21, CCc1ccc(C(O)(CNCc2ccccc2)c2ccccc2)cc1 (centres undefined), CCN1CCc2nc(NC(=O)C(c3ccccc3)c3ccccc3)sc2C1, CC(C)CCC(CCNCc1ccccn1)c1ccc(Cl)cc1 (centres undefined), O=C(COC(=O)c1c2c(nc3ccccc13)CCCCC2)NCc1ccc2c(c1)OCO2, CC(C)CCOC(=O)/C(=C/c1ccco1)NC(=O)/C=C/c1ccccc1, O=C1N(Cc2cccc(Cl)c2)C[C@@H]2C[C@@H](c3ccsc3)N3CCC[C@@]123, COC(=O)C1=C(C)N(Cc2ccccc2)C(=NCC(C)C)N[C@H]1c1ccccc1, COc1cccc(C(c2nnnn2CCc2ccccc2)N2CCN(c3ccccc3)CC2)c1OC (centres undefined), CN(Cc1ccc(F)cc1)C(=O)C(c1ccccc1)c1ccccc1, O=C1CCC(C(=O)N(Cc2cccs2)C2(C(=O)NC3CCCCC3)CCCCC2)N1 (centres undefined), CCC(=O)N1CCN(c2ccccc2NC(=O)c2ccc([N+](=O)[O-])o2)CC1, Cn1c(=O)c2c(nc(CN3CCN(c4cccc(Cl)c4)CC3)n2CCc2ccccc2)n(C)c1=O, O=C(COc1ccccc1)NCC(c1ccco1)N1CCN(c2ccccc2)CC1 (centres undefined), COc1cccc(-c2cn(C[C@H]3CC[C@@H]([C@@H]4CC[C@H](Cn5cc(-c6cccc(OC)c6)nn5)O4)O3)nn2)c1, CCc1ccc(NC(=O)CSc2nc3ccccc3c(=O)n2CCCN2CCC(C)CC2)cc1, CCC(=O)N(CCC(c1ccc(C)cc1)c1ccco1)Cc1ccco1 (centres undefined), NCCCC[C@H]1CN=C(N)N1CCCCC1CCCCC1, CCC(C)Nc1nc(CN2CCOCC2)nc2sc3c(c12)CCC3 (centres undefined), CC1(C)Cc2c(sc3nc4n(c(=N)c23)CCC4)CO1, CCOc1cc(NC(=O)c2ccco2)c(OCC)cc1NC(=O)c1ccco1, CCOC(=O)c1cc2c(=O)n3ccccc3nc2n(CC2CCCO2)c1=NC(=O)/C=C/c1ccccc1 (centres undefined), O=C(NCC(c1ccco1)N1CCCC1)c1ccccc1Sc1ccc(C(F)(F)F)cc1[N+](=O)[O-] (centres undefined), CCOC(=O)c1c(CSc2ccsc2)n(C)c2cc(Br)c(O)c(CN(C)C)c12, CCc1cccc(OCCn2nc(C(=O)O)c3ccccc3c2=O)c1, CCCCC(c1nnnn1C1CCCC1)N1CCN(C2CCCC2)CC1 (centres undefined), Cc1cccc2nc(-c3cccnc3)c(NCCC(C)C)n12, CCc1cccc(C)c1NC(=O)CN(C)Cc1ccc(Br)cc1, COC(=O)CNC(c1ccccc1)c1cc(C)ccc1NC(=O)c1cccc(Cl)c1 (centres undefined), CCCC(c1nnnn1Cc1ccco1)N1CCN(c2cc(Cl)ccc2C)CC1 (centres undefined), CCOC(=O)c1sc2nc(SCC#N)n(CCCN3CCCC3=O)c(=O)c2c1C, C=CCN1C(c2ccc(OCC)cc2)=CS/C1=C(\C#N)c1nnc2n1CCCCC2, Cc1noc(C)c1CSc1nc2ccccc2c(=O)n1-c1ccccc1, CCC(C)(C)C1CCc2nc3ccccc3c(C(=O)OC(C)C(=O)Nc3c(C)n(C)n(-c4ccccc4)c3=O)c2C1 (centres undefined)
